PubChem BioAssay AID1159580 (chemical genetic matrix, 2015)
Values joined by “and” are separate entries in the source; they are usually repeats but may differ in a detail not shown here. Equal entries are not always repeated. About 2,000 (36%) of roughly 5,500 compounds were called active. About 18% were inconclusive and are not listed. Rule as the data show it: active = normalized growth mostly below about 0.91 (no sharp cut-off); inconclusive = no clear call, values can overlap the other calls; inactive = mostly above about 0.92. Some of the results follow.

Experiment: chemical genetic growth profiling, strain panel (AID 1159580);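 also: tested at 20 µM; growth read once vehicle control cultures reached saturation at 30 °C; 1 = growth at the plate median or of vehicle wells; lower values mean less growth of the strain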
Conditions: S. cerevisiae deletion strains, growth OD

Measured: normalized growth

COC(=O)C[C@H]1C(C)(C)[C@@H](O)[C@@H]2CC3=C4CC(O)O[C@@H](c5ccoc5)[C@]4(C)CCC3[C@@]1(C)C2=O (some centres not stated)
inactive: locus YAL013W, strain DEP1, stronger effect = lower value 1.01 | locus YAL021C, strain ccr4, stronger effect = lower value 1.01 | locus YAL026C, strain drs2, stronger effect = lower value 1.06 | locus YAL030W, strain snc1, stronger effect = lower value 1.03 | locus YBL061C, strain skt5, stronger effect = lower value 1.03 | locus YBR009C, strain hhf1, stronger effect = lower value 1.02 | locus YBR021W, strain FUR4, stronger effect = lower value 1.07 | locus YBR023C, strain chs3, stronger effect = lower value 1 | locus YBR171W, strain sec66, stronger effect = lower value 1.05 | locus YBR229C, strain ROT2, stronger effect = lower value 1 | locus YBR231C, strain swc5, stronger effect = lower value 1.03 | locus YBR279W, strain paf1, stronger effect = lower value 1.03 | locus YCL011C, strain gbp2, stronger effect = lower value 1 | locus YCL016C, strain dcc1, stronger effect = lower value 0.99 | locus YCL029C, strain bik1, stronger effect = lower value 0.99 | locus YCL069W, strain vba3, stronger effect = lower value 1.01 | locus YCR088W, strain abp1, stronger effect = lower value 1.02 | locus YDL005C, strain med2, stronger effect = lower value 1.03 | locus YDL035C, strain GPR1, stronger effect = lower value 1.03 | locus YDL040C, strain nat1, stronger effect = lower value 1.02 | locus YDL074C, strain BRE1, stronger effect = lower value 1.01 | locus YDL101C, strain DUN1, stronger effect = lower value 1 | locus YDL134C, strain PPH21, stronger effect = lower value 0.978 | locus YDL185W, strain tfp1, stronger effect = lower value 0.962 | locus YDL192W, strain arf1, stronger effect = lower value 0.989 | locus YDR001C, strain nth1, stronger effect = lower value 1.02 | locus YDR069C, strain doa4, stronger effect = lower value 1.02 | locus YDR101C, strain arx1, stronger effect = lower value 0.999 | locus YDR137W, strain rgp1, stronger effect = lower value 1.01 | locus YDR159W, strain sac3, stronger effect = lower value 1.09 | locus YDR162C, strain NBP2, stronger effect = lower value 0.987 | locus YDR195W, strain ref2 1.01 | locus YDR297W, strain sur2, stronger effect = lower value 1.03 | locus YDR318W, strain mcm21, stronger effect = lower value 0.991 | locus YDR334W, strain swr1, stronger effect = lower value 1.03 | locus YDR335W, strain msn5, stronger effect = lower value 1.01 | locus YDR388W, stronger effect = lower value 0.984 | locus YDR392W, strain spt3, stronger effect = lower value 0.938 | locus YDR502C, strain sam2, stronger effect = lower value 0.981 | locus YEL003W, strain gim4, stronger effect = lower value 1.05 | locus YEL037C, strain rad23, stronger effect = lower value 1.03 | locus YEL061C, strain CIN8 (second series), stronger effect = lower value 1.02 | locus YEL061C, strain CIN8, stronger effect = lower value 1.01 | locus YER015W, strain faa2, stronger effect = lower value 1.01 | locus YER016W, strain bim1, stronger effect = lower value 1.02 | locus YER110C, stronger effect = lower value 0.98 | locus YER111C, strain swi4, stronger effect = lower value 1.03 | locus YER155C, strain BEM2 (second series), stronger effect = lower value 1.08 | locus YER155C, strain BEM2, stronger effect = lower value 0.998 | locus YER167W, strain BCK2, stronger effect = lower value 1.01 | locus YFR010W, strain ubp6, stronger effect = lower value 1.05 | locus YGL078C, strain dbp3, stronger effect = lower value 0.97 | locus YGL086W, strain mad1, stronger effect = lower value 1.02 | locus YGL167C, strain pmr1, stronger effect = lower value 1.02 | locus YGL173C, strain kem1, stronger effect = lower value 1.06 | locus YGL227W, strain vid30, stronger effect = lower value 1.03 | locus YGL240W, strain doc1, stronger effect = lower value 1.04 | locus YGL248W, strain PDE1, stronger effect = lower value 1.01 | locus YGL253W, strain hxk2, stronger effect = lower value 1.04 | locus YGR078C, strain PAC10, stronger effect = lower value 0.985 | locus YGR135W, strain pre9, stronger effect = lower value 0.95 | locus YGR229C, strain SMI1, stronger effect = lower value 1.04 | locus YGR252W, strain gcn5, stronger effect = lower value 0.981 | locus YHR013C, strain ard1, stronger effect = lower value 1.01 | locus YHR027C, strain rpn1, stronger effect = lower value 1.02 | locus YHR030C, strain SLT2, stronger effect = lower value 1.01 | locus YHR079C, strain IRE1 (second series), stronger effect = lower value 0.984 | locus YHR079C, strain IRE1, stronger effect = lower value 1.01 | locus YHR094C, strain hxt1, stronger effect = lower value 0.979 | locus YHR129C, strain ARP1, stronger effect = lower value 1 | locus YHR142W, strain chs7, stronger effect = lower value 0.994 | locus YHR200W, strain rpn10, stronger effect = lower value 0.996 | locus YIL066C, strain RNR3, stronger effect = lower value 1.02 | locus YIL073C, strain SPO22, stronger effect = lower value 0.916 | locus YIL125W, strain kgd1, stronger effect = lower value 0.987 | locus YIR030C, strain dcg1, stronger effect = lower value 0.976 | locus YJL092W, strain hpr5, stronger effect = lower value 1.03 | locus YJL095W, strain BCK1 (second series), stronger effect = lower value 1.02 | locus YJL095W, strain BCK1, stronger effect = lower value 0.977 and 1.02 | locus YJL115W, strain asf1, stronger effect = lower value 1.03 | locus YJL129C, strain trk1, stronger effect = lower value 1 | locus YJL134W, strain LCB3, stronger effect = lower value 1 | locus YJL154C, strain vps35, stronger effect = lower value 1.02 | locus YJL164C, strain tpk1, stronger effect = lower value 1.01 | locus YJL166W, strain qcr8, stronger effect = lower value 1.03 | locus YJL168C, strain set2, stronger effect = lower value 0.991 | locus YJL187C, strain SWE1 (second series), stronger effect = lower value 0.987
